Target: Tyrosine-protein kinase ABL2 (Homo sapiens) (UniProt P42684)
Details: at 1 µM

Chain of Tyrosine-protein kinase ABL2 (Homo sapiens) (P42684 whole entry): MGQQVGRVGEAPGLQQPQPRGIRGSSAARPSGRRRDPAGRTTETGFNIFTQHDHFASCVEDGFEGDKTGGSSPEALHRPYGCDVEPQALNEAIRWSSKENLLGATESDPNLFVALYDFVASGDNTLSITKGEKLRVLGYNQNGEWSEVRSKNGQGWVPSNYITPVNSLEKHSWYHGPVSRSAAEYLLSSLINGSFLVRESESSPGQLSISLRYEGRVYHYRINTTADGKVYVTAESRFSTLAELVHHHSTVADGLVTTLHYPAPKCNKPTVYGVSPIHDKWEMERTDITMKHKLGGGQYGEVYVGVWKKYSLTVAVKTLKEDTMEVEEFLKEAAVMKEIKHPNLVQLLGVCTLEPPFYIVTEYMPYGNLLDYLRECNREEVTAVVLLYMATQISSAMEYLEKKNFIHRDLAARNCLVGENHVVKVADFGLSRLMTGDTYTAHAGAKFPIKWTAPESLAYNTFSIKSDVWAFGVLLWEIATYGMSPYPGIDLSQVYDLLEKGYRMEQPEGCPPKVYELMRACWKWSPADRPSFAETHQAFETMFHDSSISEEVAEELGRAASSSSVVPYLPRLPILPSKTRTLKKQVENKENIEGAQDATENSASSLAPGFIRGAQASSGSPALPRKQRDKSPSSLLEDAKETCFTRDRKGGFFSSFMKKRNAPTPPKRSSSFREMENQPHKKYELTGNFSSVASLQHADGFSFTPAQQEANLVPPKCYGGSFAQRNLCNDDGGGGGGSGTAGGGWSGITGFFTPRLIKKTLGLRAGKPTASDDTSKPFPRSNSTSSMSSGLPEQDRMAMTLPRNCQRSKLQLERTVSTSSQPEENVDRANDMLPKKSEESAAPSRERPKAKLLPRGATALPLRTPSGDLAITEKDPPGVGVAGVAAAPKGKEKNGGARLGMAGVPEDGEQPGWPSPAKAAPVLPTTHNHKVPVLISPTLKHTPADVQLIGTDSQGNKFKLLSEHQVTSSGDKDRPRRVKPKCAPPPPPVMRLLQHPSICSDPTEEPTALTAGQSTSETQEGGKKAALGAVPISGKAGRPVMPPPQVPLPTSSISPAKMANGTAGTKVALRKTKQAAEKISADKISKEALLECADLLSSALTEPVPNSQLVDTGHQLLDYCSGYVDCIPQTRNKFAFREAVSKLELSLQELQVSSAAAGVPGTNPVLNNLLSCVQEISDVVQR

| Compound | residual activity [%] |
| --- | --- |
| CCN(CC)CCCCN1c2ccccc2Oc2ccc(Cl)cc21 | 140 |
| O=[N+]([O-])c1ccc(-c2nc(-c3ccc(F)cc3)c(-c3ccncc3)[nH]2)cc1 | 82 |
| Cc1ccc(S(=O)(=O)/C=C/C#N)cc1 | 91 |
| Cn1nc2c3c(cccc31)C(=O)c1ccccc1-2 | 102 |
| Cc1nc2cc3nc(-c4cccs4)cnc3cc2n1C | 95 |
| COc1cc2ncnc(N3CCN(C(=O)Nc4ccc(Oc5ccccc5)cc4)CC3)c2cc1OC | 110 |
| CC(C)n1cnc2/c(=N/c3cccc(Cl)c3)nc(NCCO)[nH]c21 | 52 |
| Cc1cc(Nc2nc(-c3ccccc3)nc3ccccc23)n[nH]1 | 33 |
| N#Cc1cnc2cnc(NCc3cccnc3)cc2c1Nc1ccc(F)c(Cl)c1 | 82 |
| COc1ccc(S(=O)(=O)N(CCO)c2ccccc2CN(C)C/C=C/c2ccc(Cl)cc2)cc1 | 116 |
| c1ccc2c(-c3ccncc3)c[nH]c2c1 | 110 |
| c1ccc(-c2n[nH]cc2-c2ccnc3ccccc23)nc1 | 64 |
| O=C(Nc1cccc(Nc2nccc(Nc3cccc(C(F)(F)F)c3)n2)c1)C1CC1 | 46 |
| O=C1Nc2cc(Br)ccc2/C1=C1/Nc2ccccc2/C1=N\O | 16 |
| COc1ccc(OC)c2c(=S)c3ccccc3[nH]c12 | 116 |
| COc1cc2ncc(-c3ccccc3)nc2cc1OC | 99 |
| O=C1NC(=O)c2c1c1c3ccccc3[nH]c1c1[nH]c3cc(Br)ccc3c21 | 109 |
| O=C(Nc1cccc(Nc2cc(Nc3cccc(C(F)(F)F)c3)ncn2)c1)C1CC1 | 92 |
| N#CCCc1ccc2c(c1)-c1[nH]c3ccc([N+](=O)[O-])cc3c1CC(=O)N2 | 48 |
| Nc1nc(Nc2ccc(S(N)(=O)=O)cc2)nn1C(=S)Nc1c(F)cccc1F | -2 |
| Nc1cccc(-c2cc3c(Oc4cccc(O)c4)ncnc3[nH]2)c1 | -3 |
| Cc1cc2ncc(-c3ccccc3)nc2cc1C | 96 |
| CO[C@@H]1[C@H](N(C)C(=O)c2ccccc2)C[C@H]2O[C@]1(C)n1c3ccccc3c3c4c(c5c6ccccc6n2c5c31)C(=O)NC4 | 77 |
| CC(=O)c1ccc(N2CCOCC2)cc1O | 110 |
| COc1ccc(C(=O)Nc2sc3c(c2C(N)=O)CCCC3)cc1OC | 126 |
| CO[C@H]1[C@@H](OC)C[C@H](C)[C@@H](OC)C2=CC(=O)C=C(NC(=O)/C(C)=C/C=C/[C@H](OC)[C@@H](OC(N)=O)/C(C)=C/[C@@H]1C)C2=O | 111 |
| O=C1NC(=O)c2cc(Nc3ccc(F)cc3)c(Nc3ccc(F)cc3)cc21 | 90 |
| Oc1n[nH]c2nnc(-c3c(-c4ccccc4)nn4ccccc34)cc12 | 95 |
| O=Nc1c(-c2c(O)[nH]c3ccccc23)[nH]c2ccccc12 | 30 |
| c1ccc(-c2n[nH]c3c2oc2ccccc23)cc1 | 115 |

— ChEMBL document CHEMBL2218924, “A broad activity screen in support of a chemogenomic map for kinase signalling research and drug discovery” (Biochem J, 2013)
